Assay results: PubChem BioAssay (Tox21)
Results filed as inconclusive are left out. Activity calls are given as the source filed them. The call rests on the fitted dose curve; in most records, active means well fitted curve in the direction sought with a large enough effect in the repeat runs; inconclusive means weak or mixed curves; inactive means no such curve, though single readings can be large; an effect the other way counts as inactive or inconclusive.

Each compound was assayed against Cytochrome P450 2C9 (Homo sapiens) (UniProt P11712) (assay: Cytochrome P450 Family 2 Subfamily C Member 9 (CYP2C9) small molecule antagonists: luciferase reporter qHTS assay (AID 1671198)). Conditions: P450-Glo CYP2C9 enzyme assay, luciferin luminescence; series mostly up to 53 µM; activity change, negative = inhibition: at the top concentration.
Cytochrome P450 2C9 (Homo sapiens), sequence (P11712 whole entry, looked up): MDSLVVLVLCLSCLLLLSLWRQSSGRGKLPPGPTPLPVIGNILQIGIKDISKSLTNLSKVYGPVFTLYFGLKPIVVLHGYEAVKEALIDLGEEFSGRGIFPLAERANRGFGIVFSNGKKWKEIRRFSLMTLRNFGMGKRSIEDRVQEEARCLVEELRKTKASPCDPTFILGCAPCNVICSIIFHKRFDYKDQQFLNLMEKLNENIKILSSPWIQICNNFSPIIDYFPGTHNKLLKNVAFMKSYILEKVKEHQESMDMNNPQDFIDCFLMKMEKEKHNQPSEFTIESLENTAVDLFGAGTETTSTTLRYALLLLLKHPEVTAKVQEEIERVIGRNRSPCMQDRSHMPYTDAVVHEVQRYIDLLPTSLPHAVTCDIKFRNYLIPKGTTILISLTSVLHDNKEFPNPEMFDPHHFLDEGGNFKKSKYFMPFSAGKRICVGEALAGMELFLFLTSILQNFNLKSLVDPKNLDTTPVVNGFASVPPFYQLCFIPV
Outline: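 P450-Glo proluciferin substrate with CYP2C9 enzyme; 10 min RT preincubation, then NADPH regeneration 1 h at 37C; luciferin detection reagent 20 min RT, luminescence in relative luminescence units.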
Further: nearly all actives have a fitted effect of over 50% in size.
On the % scale 0 is the no-effect control and ±100 the full control effect; potency means the concentration at half of the fitted maximal effect.

Compound	activity change, negative = inhibition	Potency
CCCCCCCCOC(=O)CCCCCCCCC(=O)OCCCCCCCC	-14.1% [at 115 µM] (inactive)	–
O=C1CCCc2ccccc21	-13.2% [at 115 µM] (inactive)	–
O=c1oc2c(O)c(O)cc3c(=O)oc4c(O)c(O)cc1c4c23	-0.561% [at 23.6 µM] (inactive)	–
O=C(CCCl)NCc1ccccc1	-8.37% (inactive)	–
NCCC(O)(P(=O)(O)O)P(=O)(O)O	-4.6% (inactive)	–
NCCCN1CCN(CCCN)CC1	6.23% [at 115 µM] (inactive)	–
CCCCCCCCCC/C=C/C#N	-21.4% [at 115 µM] (inactive)	–
O=C(O)c1cccc(Cl)c1Cl	-9.17% [at 115 µM] (inactive)	–
FC(F)(F)c1ccccc1	-0.199% [at 115 µM] (inactive)	–
CCCCCCOc1ccc(N)cc1	–	22.4 µM (active)
O=C(O)C(=O)Cc1c[nH]c2ccccc12	–	39.9 µM (active)
O=CCCc1ccccc1	–	35.6 µM (active)
CCCCCCCCCC#N	0.508% [at 115 µM] (inactive)	–
CCCC1CCC(=O)O1 (stereo unspecified)	-1.71% [at 115 µM] (inactive)	–
CC(C)(C)C1CCCCC1=O (stereo unspecified)	-3.62% [at 115 µM] (inactive)	–
CN(C)Cc1ccccc1	-13.4% [at 115 µM] (inactive)	–
CNCCC(Oc1ccccc1OC)c1ccccc1 (stereo unspecified)	-8.89% (inactive)	–
CC(C)C1=CC2=CC[C@@H]3[C@](C)(CCC[C@@]3(C)C(=O)O)[C@H]2CC1	–	28.3 µM (active)
COc1ccc(Nc2ccc(OC)cc2)cc1	–	16.2 µM (active)

Compound	activity change, negative = inhibition	Potency
CC(=O)OC1C2(C)CCC(C2)C1(C)C (stereo unspecified)	-9.91% [at 115 µM] (inactive)	–
CCN(O)CC	3.31% [at 115 µM] (inactive)	–
CCCCCOc1ccc(C2SC(=O)NC2=O)cc1OCC (stereo unspecified)	–	9.77 µM (active)
Cc1ccc([N+](=O)[O-])cc1Cl	15% [at 115 µM] (inactive)	–
Cc1nc(-c2ccccn2)ncc1C(=O)Nn1cc(C)c2cc(F)ccc21	–	1.59 µM (active)
CCN(CCCc1ccccc1)CCCc1ccccc1	-12.4% (inactive)	–
CC(C)(C)c1ccc(OC(=O)c2ccccc2O)cc1	–	31.7 µM (active)
Cn1cnc2c(F)c(Nc3ccc(Br)cc3Cl)c(C(=O)NOCCO)cc21	–	13.8 µM (active)
CCCN(CCC)C(=O)C(CCC(=O)O)NC(=O)c1ccccc1 (stereo unspecified)	-19.1% (inactive)	–
O=C(O)CN(CCN(CC(=O)O)CC(=O)O)CCN(CC(=O)O)CC(=O)O	-0.343% [at 23.6 µM] (inactive)	–
Cc1cc2c(s1)Nc1ccccc1N=C2N1CCN(C)CC1	4.37% (inactive)	–
OCCN(CCO)CCN(CCO)CCO	-5.93% [at 115 µM] (inactive)	–
Cc1nc(N)nc(N)c1-c1ccc(Cl)c(Cl)c1	-16.9% (inactive)	–
CCCCC1CCC(=O)O1 (stereo unspecified)	-13.2% [at 115 µM] (inactive)	–
C=CC1CO1 (stereo unspecified)	6.65% [at 115 µM] (inactive)	–
CCCCCCCCCCCCOCCOS(=O)(=O)O	–	71 µM (active)
Nc1ccc(Oc2ccc(N)c(N)c2)cc1	–	6.33 µM (active)
CCCc1c2oc(C(=O)O)cc(=O)c2cc2c(=O)cc(C(=O)O)n(CC)c12	-0.365% (inactive)	–
O=C1CCCCC1C1CCCCC1 (stereo unspecified)	-10.2% [at 115 µM] (inactive)	–

These compounds were tested against Cytochrome P450 1A2 (Homo sapiens) (UniProt P05177) (assay: Cytochrome P450 Family 1 Subfamily A Member 2 (CYP1A2) small molecule antagonists: luciferase reporter qHTS assay (AID 1671199)). Conditions: P450-Glo CYP1A2 enzyme, luciferin luminescence, 1 h; series mostly up to 53 µM; activity change, negative = inhibition: at the top concentration.
Cytochrome P450 1A2 (Homo sapiens), sequence (P05177 whole entry, looked up): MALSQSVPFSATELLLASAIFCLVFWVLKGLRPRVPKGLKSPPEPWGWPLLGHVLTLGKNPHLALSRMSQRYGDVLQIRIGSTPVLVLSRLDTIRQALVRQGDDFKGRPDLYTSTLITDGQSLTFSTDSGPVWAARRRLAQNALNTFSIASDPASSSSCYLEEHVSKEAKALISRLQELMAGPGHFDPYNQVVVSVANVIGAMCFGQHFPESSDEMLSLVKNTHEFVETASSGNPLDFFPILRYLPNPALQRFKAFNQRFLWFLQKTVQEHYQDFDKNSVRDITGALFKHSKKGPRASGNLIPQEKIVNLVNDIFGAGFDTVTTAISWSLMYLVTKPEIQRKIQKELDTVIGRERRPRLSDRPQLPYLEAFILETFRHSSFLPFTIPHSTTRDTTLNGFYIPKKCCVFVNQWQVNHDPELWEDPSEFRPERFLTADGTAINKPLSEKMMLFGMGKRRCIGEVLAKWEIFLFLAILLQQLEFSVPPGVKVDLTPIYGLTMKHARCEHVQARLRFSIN
Outline: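 Inhibition of CYP1A2 conversion of proluciferin to luciferin, detected by luminescence. Reaction run 1 h at room temperature with NADPH regeneration after brief compound preincubation.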

Compound	activity change, negative = inhibition	Potency
CCCCCCCCOC(=O)CCCCCCCCC(=O)OCCCCCCCC	-13.1% [at 115 µM] (inactive)	–
O=C1CCCc2ccccc21	–	36 µM (active)
O=c1oc2c(O)c(O)cc3c(=O)oc4c(O)c(O)cc1c4c23	12.7% [at 23.6 µM] (inactive)	–
NCCC(O)(P(=O)(O)O)P(=O)(O)O	–	24.5 µM (active)
FC(F)(F)c1ccccc1	-30.2% [at 115 µM] (inactive)	–
CCCCCCOc1ccc(N)cc1	–	3.99 µM (active)
O=C(O)C(=O)Cc1c[nH]c2ccccc12	–	35.6 µM (active)
CC(C)(C)C1CCCCC1=O (stereo unspecified)	-17.3% [at 115 µM] (inactive)	–
COc1ccc(Nc2ccc(OC)cc2)cc1	–	18.2 µM (active)
CCN(O)CC	-10.8% [at 115 µM] (inactive)	–
Cc1ccc([N+](=O)[O-])cc1Cl	-2.28% [at 115 µM] (inactive)	–
Cc1nc(-c2ccccn2)ncc1C(=O)Nn1cc(C)c2cc(F)ccc21	–	31.7 µM (active)
CCN(CCCc1ccccc1)CCCc1ccccc1	–	7.23 µM (active)
CC(C)(C)c1ccc(OC(=O)c2ccccc2O)cc1	–	39.9 µM (active)
CCCN(CCC)C(=O)C(CCC(=O)O)NC(=O)c1ccccc1 (stereo unspecified)	13.3% (inactive)	–
O=C(O)CN(CCN(CC(=O)O)CC(=O)O)CCN(CC(=O)O)CC(=O)O	13.9% [at 23.6 µM] (inactive)	–
Cc1cc2c(s1)Nc1ccccc1N=C2N1CCN(C)CC1	-1.85% (inactive)	–
OCCN(CCO)CCN(CCO)CCO	-23.7% [at 115 µM] (inactive)	–
Cc1nc(N)nc(N)c1-c1ccc(Cl)c(Cl)c1	-21% (inactive)	–
Nc1ccc(Oc2ccc(N)c(N)c2)cc1	–	35.6 µM (active)
CCCc1c2oc(C(=O)O)cc(=O)c2cc2c(=O)cc(C(=O)O)n(CC)c12	11.8% (inactive)	–
O=C1CCCCC1C1CCCCC1 (stereo unspecified)	-4.5% [at 115 µM] (inactive)	–

What follows are compounds tested against Voltage-gated inwardly rectifying potassium channel KCNH2 (Homo sapiens) (UniProt Q12809) (assay: Human Ether-a-go-go-Related Gene (hERG) channel small molecule antagonists: fluorescence cell-based qHTS assay (AID 1671200;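 on activity change, negative = inhibition: hERG-expressing U2OS cells given a thallium stimulus after FluxOR II dye loading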)). Conditions: hERG-U2OS cells, FluxOR thallium flux fluorescence; series mostly up to 76.8 µM; activity change, negative = inhibition: at the top concentration.
Voltage-gated inwardly rectifying potassium channel KCNH2 (Homo sapiens), sequence (Q12809 whole entry, looked up): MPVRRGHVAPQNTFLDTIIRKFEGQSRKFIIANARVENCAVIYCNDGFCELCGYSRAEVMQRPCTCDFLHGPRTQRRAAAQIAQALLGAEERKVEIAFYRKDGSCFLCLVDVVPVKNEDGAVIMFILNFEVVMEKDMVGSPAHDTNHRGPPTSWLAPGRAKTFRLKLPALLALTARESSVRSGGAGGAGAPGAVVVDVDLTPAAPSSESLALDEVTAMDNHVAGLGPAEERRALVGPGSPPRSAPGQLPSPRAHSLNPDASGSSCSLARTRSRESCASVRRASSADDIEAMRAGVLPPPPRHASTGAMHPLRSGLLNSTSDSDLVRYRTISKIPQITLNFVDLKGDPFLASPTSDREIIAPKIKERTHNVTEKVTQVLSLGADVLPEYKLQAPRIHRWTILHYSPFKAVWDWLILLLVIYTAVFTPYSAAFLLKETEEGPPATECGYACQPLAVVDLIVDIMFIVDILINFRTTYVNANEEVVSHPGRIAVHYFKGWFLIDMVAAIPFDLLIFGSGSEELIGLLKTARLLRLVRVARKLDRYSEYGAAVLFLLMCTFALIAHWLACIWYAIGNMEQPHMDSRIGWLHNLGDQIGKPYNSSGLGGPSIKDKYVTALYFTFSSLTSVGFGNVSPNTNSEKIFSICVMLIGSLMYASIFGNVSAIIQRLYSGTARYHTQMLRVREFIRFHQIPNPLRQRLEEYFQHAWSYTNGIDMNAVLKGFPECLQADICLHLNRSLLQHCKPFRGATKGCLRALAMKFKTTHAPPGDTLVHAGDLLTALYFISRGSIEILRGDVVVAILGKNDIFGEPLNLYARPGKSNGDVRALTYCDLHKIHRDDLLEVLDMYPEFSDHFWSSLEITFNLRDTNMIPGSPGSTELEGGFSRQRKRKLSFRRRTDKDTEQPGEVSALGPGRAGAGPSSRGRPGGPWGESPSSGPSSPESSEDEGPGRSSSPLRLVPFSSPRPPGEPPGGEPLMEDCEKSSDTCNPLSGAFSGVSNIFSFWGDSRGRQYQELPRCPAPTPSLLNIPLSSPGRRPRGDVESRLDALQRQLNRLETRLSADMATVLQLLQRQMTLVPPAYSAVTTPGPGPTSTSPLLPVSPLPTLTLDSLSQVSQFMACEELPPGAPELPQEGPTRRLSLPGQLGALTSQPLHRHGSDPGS
Outline: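 Cell line hERG-U2OS; dye FluxOR II, 1 h RT dark; Tl+ stimulus; ex 480/em 540 nm, read each second for 2 min.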

Compound	activity change, negative = inhibition	Potency
O=C1CCCc2ccccc21	-0.797% (inactive)	–
O=C(CCCl)NCc1ccccc1	-2.95% [at 35.3 µM] (inactive)	–
NCCCN1CCN(CCCN)CC1	5.09% (inactive)	–
CCCCCCCCCC/C=C/C#N	-15.3% (inactive)	–
O=C(O)c1cccc(Cl)c1Cl	7.16% (inactive)	–
CCCCCCOc1ccc(N)cc1	-8.96% (inactive)	–
O=CCCc1ccccc1	-1.76% (inactive)	–
CCCCCCCCCC#N	-0.252% (inactive)	–
CCCC1CCC(=O)O1 (stereo unspecified)	4.82% (inactive)	–
CN(C)Cc1ccccc1	2.22% (inactive)	–
CNCCC(Oc1ccccc1OC)c1ccccc1 (stereo unspecified)	–	8.49 µM (active)
CC(C)C1=CC2=CC[C@@H]3[C@](C)(CCC[C@@]3(C)C(=O)O)[C@H]2CC1	2.03% (inactive)	–
CC(=O)OC1C2(C)CCC(C2)C1(C)C (stereo unspecified)	-0.502% (inactive)	–
CCCCCOc1ccc(C2SC(=O)NC2=O)cc1OCC (stereo unspecified)	-2.8% [at 35.3 µM] (inactive)	–
Cc1ccc([N+](=O)[O-])cc1Cl	2.22% (inactive)	–
Cc1nc(-c2ccccn2)ncc1C(=O)Nn1cc(C)c2cc(F)ccc21	-10.5% (inactive)	–
CC(C)(C)c1ccc(OC(=O)c2ccccc2O)cc1	-25.7% (inactive)	–
Cn1cnc2c(F)c(Nc3ccc(Br)cc3Cl)c(C(=O)NOCCO)cc21	-19% [at 35.3 µM] (inactive)	–
CCCN(CCC)C(=O)C(CCC(=O)O)NC(=O)c1ccccc1 (stereo unspecified)	3.51% [at 35.3 µM] (inactive)	–
O=C(O)CN(CCN(CC(=O)O)CC(=O)O)CCN(CC(=O)O)CC(=O)O	6.28% [at 15.8 µM] (inactive)	–
Cc1cc2c(s1)Nc1ccccc1N=C2N1CCN(C)CC1	-14.5% [at 35.3 µM] (inactive)	–
CCCCC1CCC(=O)O1 (stereo unspecified)	5.84% (inactive)	–
C=CC1CO1 (stereo unspecified)	0.84% (inactive)	–
CCCCCCCCCCCCOCCOS(=O)(=O)O	5.62% (inactive)	–
Nc1ccc(Oc2ccc(N)c(N)c2)cc1	-12.4% (inactive)	–
CCCc1c2oc(C(=O)O)cc(=O)c2cc2c(=O)cc(C(=O)O)n(CC)c12	2.06% [at 35.3 µM] (inactive)	–
